Source: PubChem (National Center for Advancing Translational Sciences (NCATS))
POLB inh = qHTS Assay for Inhibitors of DNA Polymerase Beta. Potency, µM (titrated, usually from 114 µM), hits mostly inhibitors. Pol beta primer extension/strand displacement, fluorescence kinetic. 1.3% of 340,000 active
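Human Pol beta at 10 nM; strand-displacement substrate 50 nM final. Compound exposure 15 min at room temperature before start, reaction 10 min at room temperature.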
Pol eta inh-1 = qHTS for Inhibitors of Polymerase Eta | DNA polymerase eta (Homo sapiens), Q9Y253 | recombinant Pol eta, fluorescent DNA replication assay | Potency, µM (top dose mostly 114 µM), usual class: inhibitors | 1.2% of 390,000 active | AID 588591, 2011
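Pol eta (10 nM) was preincubated with compounds for 15 min at room temperature, after which fluorescent replication substrate (50 nM final) was added to start the reaction. Fluorescence was read kinetically at 0 and 10 min.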
POLI inh = qHTS for Inhibitors of Polymerase Iota | DNA polymerase iota (Homo sapiens), Q9UNA4 | Pol iota fluorescent replication assay, 10 min | Potency, µM (highest dose often 115 µM), usual class: inhibitors | 1% of 390,000 active
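Fluorescent replication assay read twice, at 0 min and 10 min after adding 50 nM (final) substrate. Enzyme (10 nM) and compounds were first incubated 15 min at room temperature; enzyme-free buffer wells were negative controls.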
Pol kappa inh-1 = qHTS for Inhibitors of Polymerase Kappa | DNA polymerase kappa (Homo sapiens), Q9UBT6 | purified Pol kappa, fluorescent DNA synthesis assay, 10 min | Potency, µM (doses to about 107 µM), most hits filed as inhibitors | 0.53% of 400,000 active | AID 588579, 2011
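Pol kappa 10 nM + cpd, 15 min RT; start w/ substrate 50 nM final; fluorescence kinetic read, 0 and 10 min. Neg ctrl: buffer, no enzyme.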
WRN helicase inh = qHTS for Inhibitors of WRN Helicase; Bifunctional 3'-5' exonuclease/ATP-dependent helicase WRN (Homo sapiens), Q14191; 0.46% of 360,000 active; WRN helicase unwinding, fluorescent forked duplex, kinetic; Potency, µM (top dose mostly 114 µM), hits mostly inhibitors; further: nearly all actives have a fitted effect of over 55% in size
Target sequence (Q14191 whole entry, looked up): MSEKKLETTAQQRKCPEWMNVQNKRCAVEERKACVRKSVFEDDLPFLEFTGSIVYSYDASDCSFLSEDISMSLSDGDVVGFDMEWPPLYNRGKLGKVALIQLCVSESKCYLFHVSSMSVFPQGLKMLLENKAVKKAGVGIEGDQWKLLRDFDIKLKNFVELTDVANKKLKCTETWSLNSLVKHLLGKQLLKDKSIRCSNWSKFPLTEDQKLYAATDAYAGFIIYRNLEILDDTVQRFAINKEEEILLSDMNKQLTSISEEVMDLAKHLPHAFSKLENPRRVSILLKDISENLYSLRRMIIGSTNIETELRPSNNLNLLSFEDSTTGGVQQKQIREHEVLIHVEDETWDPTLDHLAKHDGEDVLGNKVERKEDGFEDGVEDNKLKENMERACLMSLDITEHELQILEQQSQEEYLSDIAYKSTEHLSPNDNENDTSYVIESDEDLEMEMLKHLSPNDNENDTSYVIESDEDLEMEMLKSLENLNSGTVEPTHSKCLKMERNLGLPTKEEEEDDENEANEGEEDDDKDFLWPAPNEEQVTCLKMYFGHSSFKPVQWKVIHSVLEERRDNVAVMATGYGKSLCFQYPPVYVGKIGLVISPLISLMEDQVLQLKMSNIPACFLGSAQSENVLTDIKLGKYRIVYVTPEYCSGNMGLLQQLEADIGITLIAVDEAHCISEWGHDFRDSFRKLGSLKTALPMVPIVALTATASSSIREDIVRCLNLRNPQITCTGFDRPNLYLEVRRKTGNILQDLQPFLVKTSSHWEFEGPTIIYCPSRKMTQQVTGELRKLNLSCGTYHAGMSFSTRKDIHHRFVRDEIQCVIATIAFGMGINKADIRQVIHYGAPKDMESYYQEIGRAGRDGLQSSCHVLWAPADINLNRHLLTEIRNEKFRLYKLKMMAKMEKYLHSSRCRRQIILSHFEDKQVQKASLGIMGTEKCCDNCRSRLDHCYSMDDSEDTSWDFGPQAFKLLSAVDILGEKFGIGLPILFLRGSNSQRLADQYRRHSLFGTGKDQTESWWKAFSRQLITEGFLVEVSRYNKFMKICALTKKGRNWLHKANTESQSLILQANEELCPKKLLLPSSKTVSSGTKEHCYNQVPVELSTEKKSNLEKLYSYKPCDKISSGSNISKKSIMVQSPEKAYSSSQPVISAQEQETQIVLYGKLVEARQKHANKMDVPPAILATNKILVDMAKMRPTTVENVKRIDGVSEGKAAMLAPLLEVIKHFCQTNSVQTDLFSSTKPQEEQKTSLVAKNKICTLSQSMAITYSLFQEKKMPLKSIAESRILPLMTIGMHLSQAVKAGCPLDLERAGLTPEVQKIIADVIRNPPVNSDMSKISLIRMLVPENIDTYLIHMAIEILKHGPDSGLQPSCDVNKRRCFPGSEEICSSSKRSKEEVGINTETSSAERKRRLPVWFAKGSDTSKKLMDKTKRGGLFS
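Primary qHTS, 1536-well format. 20 nM WRN + compound, 15 min RT; start with 100 nM forked fluorophore/quencher duplex, 2 mM ATP (final); kinetic read ex 525/em 598 nm.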
TbPGK inh = qHTS for inhibitors of Phosphogylcerate Kinase: Hit Validation Screen. shares compounds with Pol kappa inh-1. TbPGK coupled GAPDH assay, Kinase-Glo luminescence. Potency, µM (doses to about 57.5 µM), hits mostly inhibitors. 79% of 500 active. AID 686980, 2013; further: nearly all actives have a fitted effect of over 65% in size
POLI cherry-pick = qHTS for Inhibitors of Polymerase Iota: Confirmatory Assay for Cherry-picked Compounds | AID 720496, 2013 | shares compounds with Pol kappa inh-1 | Potency, µM, usual class: inhibitors | Pol iota primer extension, TAMRA/BHQ fluorescence | 77% of 1,500 active
Pol kappa inh-2 = qHTS for Inhibitors of Polymerase Kappa: Confirmatory Assay for Cherry-picked Compounds | shares compounds with Pol eta inh-1 | Potency, µM, most hits filed as inhibitors | 76% of 920 active | purified Pol-kappa, fluorescent strand-displacement substrate | AID 720501, 2013
Pol eta inh-2 = qHTS for Inhibitors of Polymerase Eta: Confirmatory Assay for Cherry-picked Compounds; shares compounds with Pol eta inh-1; Pol eta primer extension, TAMRA/BHQ fluorescence, 10 min; 64% of 2,600 active; Potency, µM, hits mostly inhibitors; AID 720502, 2013
Large screens that a line does not name were inactive (follow-up assays come after a bar, where shown); ! = not confirmed by another sample. An excerpt weighted towards active compounds, which were near 2.3% of everything screened. The call rests on the fitted dose curve; in most records, active means well fitted curve in the direction sought with a large enough effect; inconclusive means small, poorly fitted or top-dose-only effect, or another doubt; inactive means no such curve, though single readings can be large; an effect the other way counts as inactive or inconclusive.

COc1cc(/C=N/NC(N)=O)ccc1OCC(=O)Nc1ccc(C)c(C)c1	POLB inh inconclusive, Pol eta inh-1 28µM, POLI inh 32µM, Pol kappa inh-1 89µM, WRN helicase inh inconclusive | POLI cherry-pick 42 | Pol eta inh-2 76
CCCCN(C)C1=CC2=CC(=C(C#N)C#N)CCC2CC1 (centres undefined)	Pol eta inh-1 inconclusive, POLI inh inconclusive, WRN helicase inh inconclusive | POLI cherry-pick 75 | Pol kappa inh-2 inconclusive | Pol eta inh-2 76
COc1cccc(C(=O)c2cn(CC(=O)NCc3ccccc3)c3nc(C)ccc3c2=O)c1	none (no result: WRN helicase inh)
Cn1c2c(c3cnc4cc(Cl)ccc4c31)CNCC2	none (no result: POLB inh, Pol eta inh-1, WRN helicase inh)
CC(=O)c1cccc(OCC(=O)N(C)CC(=O)NCc2ccco2)c1	Pol eta inh-1 3.2µM, POLI inh 7.9µM, Pol kappa inh-1 35µM, WRN helicase inh inconclusive (no result: POLB inh) | TbPGK inh 3.3µM | POLI cherry-pick 15 | Pol kappa inh-2 19 | Pol eta inh-2 5.4
CC(=O)N1c2ccc(S(=O)(=O)NCc3ccc(Cl)cc3)cc2CC1C (centres undefined)	POLI inh inconclusive (no result: WRN helicase inh)
O=c1cc(-c2ccc(O)cc2)oc2cc(O)c(C3OC(CO)C(O)C(O)C3O)c(O)c12 (centres undefined)	POLB inh 8.9µM, Pol eta inh-1 20µM, POLI inh 35µM, Pol kappa inh-1 40µM, WRN helicase inh inconclusive | POLI cherry-pick 34 | Pol eta inh-2 24
O=S(=O)(O)c1cc(O)c2cc(Nc3ccccc3)ccc2c1	Pol eta inh-1 2.8µM, POLI inh 3.2µM, Pol kappa inh-1 32µM, WRN helicase inh 11µM (no result: POLB inh) | TbPGK inh 9.2µM | POLI cherry-pick 30 | Pol kappa inh-2 3.4 | Pol eta inh-2 17
Oc1cccc(/C=N/NC(=S)Nc2cccnc2)c1O	POLB inh 16µM, Pol eta inh-1 20µM, POLI inh 7.9µM, Pol kappa inh-1 inconclusive, WRN helicase inh inconclusive | POLI cherry-pick 38 | Pol eta inh-2 85
CCc1n[nH]c(=S)n1/N=C/c1cc(OC)cc([N+](=O)[O-])c1O	Pol eta inh-1 20µM, POLI inh inconclusive, WRN helicase inh inconclusive | POLI cherry-pick 34 | Pol eta inh-2 60
COc1ccc(C(CC(=O)N2CCCCC2)c2c(OC)cc(OC)c3c(-c4ccccc4)cc(=O)oc23)cc1 (centres undefined)	POLB inh 25µM, Pol eta inh-1 20µM, POLI inh 71µM, Pol kappa inh-1 50µM | POLI cherry-pick 42 | Pol eta inh-2 inconclusive
CC/C=C\C/C=C\C/C=C\CCCCCCCC(=O)O	Pol eta inh-1 7.9µM, POLI inh 13µM, Pol kappa inh-1 28µM!, WRN helicase inh 18µM (no result: POLB inh) | POLI cherry-pick 30 | Pol kappa inh-2 9.5 | Pol eta inh-2 24
O=C(O)c1ccc(C[n+]2c(-c3ccccc3)csc2Nc2ccccc2)cc1	Pol eta inh-1 inconclusive
CCOc1ccc(NC(=O)C2CCCN(c3nn4cc(-c5ccc(OC)cc5)nc4s3)C2)cc1 (centres undefined)	none (no result: WRN helicase inh)
CCc1ccccc1Nc1nn2c(=O)c3ccc(C(=O)NCc4cccs4)cc3nc2s1	POLB inh 8.9µM, Pol eta inh-1 inconclusive, POLI inh 79µM (no result: WRN helicase inh) | POLI cherry-pick inconclusive | Pol kappa inh-2 inconclusive
CCNc1nc(NCC)n2c(SCC(=O)Nc3ccc(OC(F)F)cc3)nnc2n1	Pol eta inh-1 inconclusive, POLI inh inconclusive (no result: POLB inh) | Pol eta inh-2 inconclusive
c1ccc2c(c1)OCCOCCOCCOCCO2	none (no result: POLB inh, Pol eta inh-1, POLI inh, WRN helicase inh)
COCCOC(=O)c1[nH]c2c(c1C)C(=O)CC(c1ccccc1)C2 (centres undefined)	none
Cc1ccc(C(=O)OCC(=O)c2ccc(CC(=O)N3CCOCC3)s2)c(C)c1	Pol eta inh-1 16µM, POLI inh 13µM, Pol kappa inh-1 18µM, WRN helicase inh 50µM (no result: POLB inh) | POLI cherry-pick 42 | Pol kappa inh-2 38 | Pol eta inh-2 inconclusive
Cc1ccc(S(=O)(=O)NN2C(=O)/C(=C/c3cccs3)SC2=S)cc1	none
CC[C@H](C)[C@H](NC(=O)[C@H](CCC(=O)O)NC(=O)[C@H](CO)NC(=O)[C@@H](NC(=O)[C@H](C)N)C(C)C)C(=O)N[C@@H](CCC(N)=O)C(=O)N[C@@H](CC(C)C)C(=O)N[C@@H](CCSC)C(=O)N[C@@H](Cc1cnc[nH]1)C(=O)N[C@@H](CC(N)=O)C(=O)N[C@@H](CC(C)C)C(=O)NCC(=O)N[C@@H](CCCCN)C(=O)N[C@@H](Cc1cnc[nH]1)C(=O)N[C@@H](CC(C)C)C(=O)N[C@@H](C)C(=O)N[C@@H](CO)C(=O)N[C@H](C(=O)N[C@@H](CCC(=O)O)C(=O)N[C@@H](CCCNC(=N)N)C(=O)N[C@@H](CCSC)C(=O)N[C@@H](CCC(N)=O)C(=O)N[C@@H](Cc1c[nH]c2ccccc12)C(=O)N[C@@H](CC(C)C)C(=O)N[C@@H](CCCNC(=N)N)C(=O)N[C@@H](CCCCN)C(=O)N[C@@H](CCCCN)C(=O)N[C@@H](CC(C)C)C(=O)N[C@@H](CCC(N)=O)C(=O)N[C@@H](CC(=O)O)C(=O)N[C@H](C(=O)N[C@@H](Cc1cnc[nH]1)C(=O)N[C@@H](CC(N)=O)C(=O)N[C@@H](Cc1ccccc1)C(=O)O)C(C)C)C(C)C	none (no result: POLB inh, Pol eta inh-1, POLI inh, WRN helicase inh)
Cc1nc(S/C(=C/c2ccc(-c3ccc(C(=O)O)cc3)o2)C(=O)O)n[nH]1	POLB inh 35µM, Pol eta inh-1 18µM, Pol kappa inh-1 inconclusive | POLI cherry-pick 42 | Pol eta inh-2 19
COC(=O)c1ccc(COc2ccc(/C=N/Nc3cccc(C(=O)O)c3)cc2)cc1	Pol eta inh-1 18µM, POLI inh 32µM, Pol kappa inh-1 inconclusive | POLI cherry-pick 60 | Pol eta inh-2 27
CN(C)c1ccc(/C=C2\C(Cl)=Cc3ccccc32)cc1	none (no result: POLB inh, Pol eta inh-1, WRN helicase inh)
CCc1ccccc1NC(=O)CSc1ccsc1[N+](=O)[O-]	POLB inh 25µM, Pol eta inh-1 32µM, POLI inh 18µM, Pol kappa inh-1 inconclusive, WRN helicase inh inconclusive | POLI cherry-pick inconclusive | Pol eta inh-2 60
CC12CCC=CC1C(c1ccc(F)c(Br)c1)N(Cc1ccccc1)C2=O (centres undefined)	none (no result: POLB inh, Pol eta inh-1, WRN helicase inh)
O=C(CSc1nc2cccnc2n1Cc1ccccc1)NCc1ccco1	POLB inh inconclusive, Pol eta inh-1 inconclusive
CCOc1ccc(NC(=O)CCS(=O)(=O)c2ccc(Br)cc2)cc1	POLB inh 28µM, Pol eta inh-1 18µM | TbPGK inh inconclusive | Pol eta inh-2 76
OC[C@@H]1CCC[C@@H](n2cnc3c(=S)nc[nH]c32)O1	none (no result: POLB inh, Pol eta inh-1, WRN helicase inh)
CCNc1nc(NCC)n2c(SCC(=O)Nc3ccccc3)nnc2n1	none
Oc1ccc(/C=N/NC(=S)Nc2cccnc2)c(O)c1O	POLB inh inconclusive, Pol eta inh-1 inconclusive, POLI inh inconclusive, Pol kappa inh-1 2.2µM, WRN helicase inh 10µM | POLI cherry-pick 2.7 | Pol kappa inh-2 3 | Pol eta inh-2 3
